An excerpt weighted towards active compounds, which were near 2.4% of everything screened.
D2 PAM-1 – human D2 receptor positive allosteric modulation; P14416; DiscoveRx D2 beta-arrestin cells, luminescence, 90 min; 100% = 57 uM dopamine signal; potentiation, % (no concentration beside the values); 360,000 compounds, 0.23% hits; AID 624464; in the data active = potentiation above about 50%
Target sequence (P14416 whole entry, looked up): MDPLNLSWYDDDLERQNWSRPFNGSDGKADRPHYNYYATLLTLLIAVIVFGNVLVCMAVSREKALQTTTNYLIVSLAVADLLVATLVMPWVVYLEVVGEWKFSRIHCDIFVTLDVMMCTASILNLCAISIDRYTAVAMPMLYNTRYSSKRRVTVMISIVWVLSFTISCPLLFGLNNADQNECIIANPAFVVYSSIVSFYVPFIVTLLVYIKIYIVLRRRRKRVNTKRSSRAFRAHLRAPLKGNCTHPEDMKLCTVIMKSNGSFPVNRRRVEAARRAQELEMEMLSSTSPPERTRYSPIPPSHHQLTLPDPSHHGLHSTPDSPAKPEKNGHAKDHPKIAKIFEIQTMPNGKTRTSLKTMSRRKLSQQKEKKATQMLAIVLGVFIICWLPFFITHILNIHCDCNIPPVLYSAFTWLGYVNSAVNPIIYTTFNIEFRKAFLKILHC
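PathHunter beta-arrestin assay in DiscoveRx D2 cells. Compounds were added with an EC20 of dopamine (50 nM final) for 90 min at 37 deg C. Luminescence was read 1 h after detection reagent, with 57 uM dopamine as the EC100 control.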
D2 antag – D2 dopamine receptor (human) antagonism. 340,000 compounds, 2% hits. inhibition, % at 10 µM. HEK293 TREx D2 cells, calcium flux, dopamine EC80; in the data active = inhibition above about 30%; inactive = below that, where a call was filed; also: 0% is about no effect
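Tetracycline-induced HEK293 T-REx cells expressing D2 force-coupled to calcium signalling were dye-loaded, exposed to compound for 180 s, then challenged with an EC80 of dopamine; calcium flux was followed kinetically for a further 180 s.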
D2 ag-1 – agonists of human D2 dopamine receptor (beta-arrestin) | AID 624465 | DiscoveRx PathHunter D2 beta-arrestin, luminescence, 90 min; 100% = 57 uM dopamine signal | 360,000 compounds, 0.084% hits | activation, % (test concentration not listed); in the data active = activation above about 40%
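Agonist mode: compounds alone added to overnight-plated D2 PathHunter cells for 90 min at 37 C, with 57 uM final dopamine (EC100) defining full response. Beta-arrestin recruitment detected by chemiluminescent reagent, read after 1 h at ambient temperature.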
D2 PAM-2 – positively modulates the human D2 dopamine receptor allosterically | HEK293 T-REx D2, calcium flux, EC20 dopamine potentiation | potentiation, % at 10 µM | 340,000 compounds, 0.34% hits;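 active = potentiation over 3 SD above the plate norm, cut at about 30% in these data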; also: 0% is about no effect
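Using a no-wash calcium dye in inducible, force-coupled HEK293 Trex cells expressing D2, we tracked fluorescence each second for 180 s after compound, then for 180 s after EC20 dopamine to detect augmented signalling.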
D2 ag-2 – D2 dopamine receptor (human) agonism; HEK293 T-REx D2 cells, calcium flux agonist mode; P14416; AID 485358; 340,000 compounds, 0.53% hits; activation, % at 2 µM;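 active = activation over 3 SD above normal in the single-dose calcium agonist read, cut at about 30% in these data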; also: 0% is about no effect
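HEK293 Trex D2 cells, tetracycline-induced, o/n 30 C 5% CO2; no-wash Ca dye, RT 30–90 min; 10-cycle baseline, 23 nl cpd added, kinetic Ca read 180 s; agonist hits = positive Ca response.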
Active calls of the source: *.

What do the screens show for `COc1ccc(-c2cc(C(F)F)n3ncc(C(=O)N4CCN5CCCC5C4)c3n2)cc1` (stereo unspecified)?
D2 PAM-1: -37; D2 antag: 52*; D2 ag-1: -1; D2 PAM-2: 0; D2 ag-2: 0

What do the screens show for `CCCn1c(SCC(=O)N2CCc3ccccc32)nnc1-c1ccco1`?
D2 PAM-1: -8; D2 antag: -10; D2 ag-1: -3; D2 PAM-2: 2; D2 ag-2: 1

How did Cc1cc(N2CCN(Cc3ccccc3)CC2)n2nc(C)c(-c3ccccc3)c2n1 do in these assays?
D2 PAM-1: -8; D2 antag: 18; D2 ag-1: -3; D2 PAM-2: -12; D2 ag-2: -1

How did COCCn1c(=O)[nH]c2cc(C(=O)NCCN3CCN(c4ccccc4F)CC3)ccc2c1=O do in these assays?
D2 PAM-1: 18; D2 antag: 96*; D2 ag-1: inconclusive; D2 PAM-2: -21; D2 ag-2: 83*

Results for Cc1nn(-c2ccc(Cl)cc2)c(N)c1C(O)(CSc1nccn1C)C(F)(F)F (stereo unspecified) ?
D2 PAM-1: -4; D2 antag: 9; D2 ag-1: 1; D2 PAM-2: 6; D2 ag-2: 1

Results for O=C(COC(=O)/C=C/c1ccc(OC(F)F)cc1)NC1CCCC1 ?
D2 PAM-1: -16; D2 antag: 32*; D2 ag-1: -3; D2 PAM-2: 8; D2 ag-2: 0

How did c1csc(CSc2nc3ccccc3s2)c1 do in these assays?
D2 PAM-1: 7; D2 antag: 39*; D2 ag-1: -1; D2 PAM-2: 13; D2 ag-2: 0

How did O=C(CN1C(=O)C(=O)N(C2CCCC2)C1=O)Nc1ccc(F)cc1F do in these assays?
D2 PAM-1: -1; D2 antag: -3; D2 ag-1: -5; D2 PAM-2: -1; D2 ag-2: 0

How did Cc1nc2ccc(-c3nc4ccccc4o3)cc2[nH]1 do in these assays?
D2 PAM-1: 0; D2 antag: -10; D2 ag-1: -1; D2 PAM-2: -2; D2 ag-2: 1

How did O=c1oc2c(O)cccc2cc1-c1nc2ccccc2[nH]1 do in these assays?
D2 PAM-1: 15; D2 antag: -115; D2 ag-1: 5; D2 PAM-2: 0; D2 ag-2: 149*

Results for Cc1cc(C)cc(NC(=O)CCC(=O)Nc2nnc(C(C)C)s2)c1 ?
D2 PAM-1: -28; D2 antag: 33*; D2 ag-1: -4; D2 PAM-2: -21; D2 ag-2: 0

Results for CCN(CC)CCCCN1c2ccccc2Sc2ccccc21 ?
D2 PAM-1: -20; D2 antag: 47*; D2 ag-1: -5; D2 PAM-2: -20; D2 ag-2: 0

Results for CCCCn1c(N)c(N(CC(C)C)C(=O)C2CCN(S(=O)(=O)c3ccc(C)cc3)CC2)c(=O)[nH]c1=O ?
D2 PAM-1: 9; D2 antag: 3; D2 ag-1: -5; D2 PAM-2: 0; D2 ag-2: 0

What do the screens show for `Cn1cccc1CNC(=O)Nc1ccc(Cl)cc1`?
D2 PAM-1: -25; D2 antag: 31*; D2 ag-1: -3; D2 PAM-2: 5; D2 ag-2: 0

Results for Cc1cccc(N2CCN(C(=O)CNC(=O)c3ccccc3)CC2)c1C ?
D2 PAM-1: -6; D2 antag: 33*; D2 ag-1: 0; D2 PAM-2: 13; D2 ag-2: -1

How did CC(=O)CC(C)(C)Nc1nc2cc([N+](=O)[O-])ccc2o1 do in these assays?
D2 PAM-1: -12; D2 antag: -8; D2 ag-1: -4; D2 PAM-2: -15; D2 ag-2: 0

What do the screens show for `CC(=O)N1CCCC1c1nc2ccccc2n1Cc1ccccc1C` (stereo unspecified)?
D2 PAM-2: -10

Results for CCn1nc(C)c(CN2CCC(C(=O)Nc3cccc(-c4cccc(F)c4)c3)CC2)c1C ?
D2 PAM-1: -5; D2 antag: 38*; D2 ag-1: 3; D2 PAM-2: -18; D2 ag-2: -2

How did Cc1cccc(C(=O)Nc2ccc3ccccc3c2)c1 do in these assays?
D2 PAM-1: -36; D2 antag: -22; D2 ag-1: -6; D2 PAM-2: 12; D2 ag-2: 0
